Drawing on the supplement of paper PMC6555819, this text covers PBM binding z-score for six sequences.

Common to all, as to experiment: PBM binding z-score (relative to random genomic background probes); higher = stronger binding; sequences stand for … in GC…GCGATTGACAGCGTAGAATGAAGG
For assay [1], the system named is FXR:RXRa (NR concentration 270 nM, RXRa partner concentration 90 nM). A digest of the protocol: (§1)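 Scanned fluorescence from custom Agilent 4×180K protein-binding microarrays was regression-normalized. Binding z-scores use random background probes as reference. Ligand-free nuclear receptor dimers were incubated on the arrays for 1 h and detected with antibodies against each partner (one per run).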

Assay [2] concerns LXRa:RXRa (NR concentration 270 nM, RXRa partner concentration 90 nM). An outline of the steps:
as §1

The test system of assay [3] is LXRa homodimer (NR concentration 270 nM). An outline of the steps:
as §1

Assay [4] relates to LXRb:RXRa (NR concentration 270 nM, RXRa partner concentration 90 nM). A digest of the protocol: as §1
Assay [5] concerns LXRb homodimer (NR concentration 270 nM). An outline of the steps:
as §1

Assay [6] relates to PPARa:RXRa (NR concentration 270 nM, RXRa partner concentration 90 nM). A digest of the protocol: as §1
Assay [7] has as its system PPARg:RXRa (NR concentration 180 nM, RXRa partner concentration 90 nM). A digest of the protocol:
as §1

Assay [8] relates to PPARg:RXRa 270nM:90nM, anti-RXR (NR concentration 270 nM, RXRa partner concentration 90 nM). A digest of the protocol: as §1
Assay [9] has as its system PPARg:RXRa 30nM:10nM, anti-RXR (NR concentration 30 nM, RXRa partner concentration 10 nM). A digest of the protocol: as §1
In assay [10] the test system is PPARg:RXRa 90nM:30nM, anti-RXR (NR concentration 90 nM, RXRa partner concentration 30 nM). An outline of the steps: as §1
Assay [11] relates to PPARg:RXRa DBDmut IVT, anti-RXR (DBD mutation: RXRa K156A/R161A, NR concentration 270 nM, RXRa partner concentration 90 nM). An outline of the steps:
as §1

In assay [12] the test system is PPARg:RXRa IVT, anti-PPARg (NR concentration 270 nM, RXRa partner concentration 90 nM). An outline of the steps: as §1
Assay [13] deals with PPARg DBDmut:RXRa IVT, anti-PPARg (DBD mutation: PPARg1 K132A/R137A, NR concentration 270 nM, RXRa partner concentration 90 nM). A digest of the protocol: as §1
Assay [14] relates to PPARg DBDmut IVT, anti-PPARg (DBD mutation: PPARg1 K132A/R137A, NR concentration 270 nM). A digest of the protocol: as §1
For assay [15], the system named is PPARg homodimer (NR concentration 180 nM). A digest of the protocol:
as §1

Assay [16] concerns PXR:RXRa (NR concentration 270 nM, RXRa partner concentration 90 nM). An outline of the steps:
as §1

The subject of assay [17] is PXR homodimer (NR concentration 270 nM). An outline of the steps: as §1
For assay [18], the system named is RARa:RXR (NR concentration 270 nM, RXRa partner concentration 90 nM). A digest of the protocol:
as §1

For assay [19], the system named is RARa homodimer (NR concentration 270 nM). An outline of the steps: as §1
Assay [20] relates to RARb:RXRa (NR concentration 270 nM, RXRa partner concentration 90 nM). An outline of the steps:
as §1

Take TGATTGAGGTTATAAGATCAGGGAACGTTGCAAA: the PBM binding z-score in assay [1] is 1.58; in assay [2], 1.48; in assay [3], -0.174; in assay [4], 1.21; in assay [5], -0.195; in [6], 2.46. The PBM binding z-score in [7] came to 0.965; in assay [8], 1.78; in assay [9], 0.689; in assay [10], 1.56; in assay [11], 0.431; in [12], 1.59. Moreover, the PBM binding z-score in assay [13] is 0.391; in assay [14], 0.349; in [15], 0.564; in assay [16], 0.896; in assay [17] it was -0.0809; in assay [18] it was 1.5. Also, the PBM binding z-score in assay [19] was determined as 0.232; in [20], 1.19.

As to AGAATGAAGTTATTAAGATCAGGGAATTGCGGTC, the PBM binding z-score in assay [1] is -0.377; in [2] it was -0.535; in [3], -0.241; in assay [4], -0.514; in assay [5] it was -0.42; in assay [6], -0.386. Also, the PBM binding z-score in [7] was 0.173; in assay [8], -0.222; in assay [9], 0.106; in assay [10], 0.114; in assay [11], -0.0627; in assay [12], -0.0866. Further, the PBM binding z-score in assay [13] is 0.409; in assay [14], 0.313; in assay [15], 0.538; in assay [16], -0.219; in assay [17], 0.044; in [18], 0.183. In addition, the PBM binding z-score was 0.224 in assay [19] and -0.286 in [20].

Regarding CTAACTAGGTCAAGGACAGTGAATCTCCGCACGC, the PBM binding z-score in assay [1] came to 3.07; in assay [2] it was 2.43; in [3] it was 0.51; in [4], 1.58; in [5] it was 0.129; in assay [6] it was 4.99. For the same sequence, the PBM binding z-score came to 8.18 in assay [7]; 6.92 in assay [8]; 4.93 in assay [9]; 6.92 in [10]; 8.7 in assay [11]; 8.66 in [12]. Moreover, the PBM binding z-score is 2.25 in assay [13]; 1.42 in assay [14]; 3.48 in assay [15]; 1.21 in assay [16]; 0.296 in assay [17]; 1.87 in [18]. The figures for the PBM binding z-score in assay [19] and in assay [20] were 0.59 and 4.08, respectively.

As to GCTGCTAGGTCAGGTTGGTCAGCGAACGGGTACG, the PBM binding z-score in assay [1] is 1.22; in assay [2] it was 0.707; in [3], -0.269; in assay [4], 0.492; in assay [5] it was -0.499; in assay [6] it was 1.3. The PBM binding z-score in [7] is 0.347; in assay [8], 0.793; in assay [9], -0.213; in assay [10], 0.414; in assay [11] it was 2.7; in assay [12], 2.09. Besides, the PBM binding z-score in assay [13] was 0.222; in assay [14], -1.25; in assay [15], 0.933; in assay [16] it was 0.281; in [17], -0.36; in assay [18], 0.76. Further, the values for the PBM binding z-score in [19] and in assay [20] were -0.581 and 3.31, respectively.

On to CCTAGTTGGTCACGAGGTCACACACCGGATATGA, for which the PBM binding z-score amounted to 4.38 in assay [1]; 3.84 in assay [2]; 2.36 in [3]; 3.94 in [4]; 0.56 in assay [5]; 5 in [6]. The PBM binding z-score in [7] was found to be 5.28; in assay [8], 4.91; in [9], 2.28; in assay [10], 3.65; in assay [11], 3.54; in [12], 5.42. The PBM binding z-score in assay [13] worked out at 0.987; in [14], 1.28; in assay [15], 2.99; in [16] it was 4.79; in [17], 1.97; in assay [18], 4.87. The PBM binding z-score is 1.29 in assay [19] and 4.14 in [20].

With ATCTCTAGGTAACAAGCTCAGTGAAAGAGAGGAC, the PBM binding z-score in [1] is 0.331; in assay [2], 0.45; in assay [3], -0.0616; in assay [4], -0.105; in [5], 0.556; in assay [6], 0.394. For the same sequence, the PBM binding z-score came to 0.682 in [7]; 0.77 in assay [8]; 0.327 in assay [9]; 0.644 in [10]; 2.93 in [11]; 2.48 in assay [12]. The PBM binding z-score was 0.643 in assay [13]; 1.26 in assay [14]; 0.56 in assay [15]; -0.0529 in [16]; 0.34 in assay [17]; 0.0879 in [18]. For the same sequence, the PBM binding z-score in assay [19] stood at 0.837; in assay [20], 0.417.
